TROY NFkB inh = blocks TROY-dependent signaling in reporter cells; Q293 LMP1-TROYcd NF-kB luciferase reporter, 4 h; inhibition, % at 10 µM; hit rate 0.98% among 360,000; AID 1347056;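 active = compounds whose plate-normalised and pattern-corrected inhibition of the luciferase reporter signal at the single screening dose is 50% or more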
EWS-Fli block = EWS/Fli transcriptional activity inhibition | hit rate 0.67% among 350,000 | A673 NR0B1-luciferase reporter, viability-normalised | inhibition, % at 12.6 µM;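 active = mean inhibition of at least 50% after viability correction, with every replicate also passing that limit; inconclusive = mean reaches 50% but only one of two replicates passes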;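 note: firefly luciferase signal divided by Alamar Blue viability fluorescence both relative to DMSO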
TWEAK-Fn14 inh = inhibitors of TWEAK-Fn14 interaction signaling. hit rate 2% among 360,000. inhibition, % at 10 µM. TWEAK-stimulated Fn14 reporter cells, luciferase luminescence, 8 h; in the data active = inhibition above about 50%
KKLEB cytotox = counter-screen for CF NF-kB inhibitors: cytotoxicity. activity change (cytotoxicity), % at 5 µM. hit rate 0.36% among 360,000. KKLEB CF airway cells viability, ATPlite luminescence, overnight; stronger effect = lower value; cells stimulated with P. aeruginosa culture filtrate. AID 602141;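 active = corrected activity change at or below -50% at 5 µM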
LGR2 antag = inhibitors of bursicon-induced Drosophila LGR2 receptor cAMP signaling. AID 720647. hit rate 0.35% among 380,000. HEK293 LGR2, CRE-luciferase, bursicon-stimulated, 4 h. inhibition, % at 9.99 µM;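 active = drop in luminescence signal, shown as inhibition above about 50% in the replicate tests, limit read from the data, passing the limit was not always enough; inconclusive = probably only some replicates passing the limit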;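 note: agonist challenge used bursicon conditioned medium at about half maximal strength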
CF NFkB block = cystic fibrosis NF-kB activation inhibition; KKLEB NF-kB-GFP reporter, PAF-induced, GFP fluorescence overnight; AID 588850; hit rate 0.86% among 360,000; inhibition, % at 5 µM;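 active = at least 50% inhibition at 5 µM, scaled per plate between neutral and stimulator controls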;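 note: PAF is a Pseudomonas aeruginosa culture filtrate used as stimulus; plate controls were PAF-stimulated DMSO wells for no effect and unstimulated DMSO wells for full effect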
* marks the source's active call; other numbers are inactive results; ? = inconclusive; · = no result given; ! = not active in a repeat. In the library only some 2.6% were active in any assay of this set; here they are far more common.

SMILES	TROY NFkB inh	EWS-Fli block	TWEAK-Fn14 inh	KKLEB cytotox	LGR2 antag	CF NFkB block
O=C(Nc1cc(S(=O)(=O)N2CCCCC2)ccc1O)c1ccccc1NS(=O)(=O)c1ccc(F)cc1	43	8	15	-1	1	10
COc1ccc2c(c1)c(C(C)=O)c(C)n2CCc1ccccc1	27	6	69*	6	11	33
COc1ccc2c3c(n(C)c2c1)[C@H](CO)N(Cc1ccccc1F)CC31CN(C(=O)C2CC2)C1	·	-1	·	·	8	·
O=C(c1cc(-c2ccc(Cl)cc2Cl)on1)N1CCCCCC1	-1	-5	24	-9	-34	3
O=S(=O)(c1ccccc1F)N1CCCCN2[C@H](CO)[C@@H](c3ccc(-c4cncnc4)cc3)[C@H]2C1	·	-2	·	·	-3	·
Cc1ccc2c(c1)N(CC(=O)NCCCN1CCCC1)C(=O)CO2	6	·	-18	0	3	12
CC(=O)c1ccc(NC(=O)c2ccc(C)c(S(=O)(=O)N3CCOCC3)c2)cc1	-9	·	-6	3	-15	0
COc1c(Cl)cc(Cl)cc1/C=C/C(=O)c1ccc(NC(=O)c2cccs2)cc1	3	·	79*	-82*	12	88*
O=C(/C=C/c1ccco1)NCC1(c2ccccc2)CCCC1	87*	·	89*	1	14	-4
Cc1c(C)c2ccc(OCC(=O)Nc3ccccn3)c(C)c2oc1=O	82*	·	103*	-90*	100*	1
C[C@@H]1CN([C@@H](C)CO)C(=O)c2cc(-c3ccncc3)cnc2O[C@H]1CN(C)S(=O)(=O)c1ccccc1	·	0	·	·	2	·
O=C(C[C@H]1CC[C@@H]2[C@H](COC[C@@H](O)CN2C(=O)Nc2ccc(Cl)cc2)O1)N1CCCCC1	·	-33	·	·	-29	·
O=C(/C(=C/c1ccncc1)n1ccnc1)c1ccc(Cl)cc1Cl	·	3	·	·	·	·
O=C(O)c1ccc(N/N=C/c2cn(Cc3ccc(F)cc3)c3ccccc23)cc1	33	-33	52*	0	-15	13
CCCCCCCCSC1=CC(=O)C(OC)=C(OC)C1=O	-3	42	29	-36	36	63*
CC(c1ccco1)N(C(=O)COc1ccc(Cl)cc1Cl)c1ccccn1 (stereo unspecified)	62*	-88	84*	-16	5	7
CCS(=O)(=O)c1ncc(Cl)c(C(=O)Nc2ccc(C)cc2)n1	67*	65*	90*	-86*	0	92*
O=[N+]([O-])c1ccc(N2CCOCC2)cc1O	-8	12	-12	8	-2	-14
CCN(C[C@H]1N[C@@H](CO)[C@@H]1c1ccc(-c2cccc(F)c2)cc1)C(=O)COC	·	10	·	·	-23	·
CCCCCCCCCCOC(=O)Cn1c(COc2ccc(OC)cc2)[n+](C)c2ccccc21	65*!	·	62*	-22	·	34
Nc1nnc(-c2ccco2)s1	4	·	-15	18	·	2
CCOC(=O)C1CCCN(C(=O)C(C)(C)Oc2ccc(Cl)cc2)C1 (stereo unspecified)	19	4	86*	-6	-12	15
CCOC(=O)N(O)c1ccc(C=Cc2ccccc2)cc1	24	-63	20	-6	67*	-24
COc1cccc(CN2[C@@H](CO)[C@@H]3c4ccccc4N(C(=O)CC(F)(F)F)C[C@@H]32)c1	·	6	·	·	-14	·
Cc1cccc(C)c1NC(=O)CN1C(=O)C2CC=CCC2C1=O (stereo unspecified)	-19	-2	8	5	-7	10
SMILES	TROY NFkB inh	EWS-Fli block	TWEAK-Fn14 inh	KKLEB cytotox	LGR2 antag	CF NFkB block
COc1ccccc1-c1cc2nc(-c3ccccc3)cc(N3CCN(C(=O)c4ccco4)CC3)n2n1	70*	-24	98*	-16	89*	34
O=C(CSc1ncnc2scc(-c3ccc(Cl)cc3)c12)NCc1ccc2c(c1)OCO2	-2	·	86*	-4	·	-7
CC(C)C[C@H]1CN([C@@H](Cc2ccc(O)cc2)CN2CCC[C@@H]2CN2C(=S)NC[C@@H]2Cc2ccccc2)C(=S)N1CC1CCCCC1	1	8	-12	-3	13	3
C[C@H](NC(=O)C[C@@H]1CC[C@@H](NC(=O)C2CC2)[C@H](CO)O1)c1ccccc1	·	2	·	·	-1	·
O=C(C[C@H]1CC[C@H](NS(=O)(=O)c2ccc(F)cc2)[C@H](CO)O1)NCCc1ccncc1	·	0	·	·	5	·
NC(=O)c1ccccc1N/C=C/C(=O)c1ccc(Cl)cc1Cl	-46	·	29	-65*	-9	-18
CO[C@H]1CN(C)C(=O)c2cc(NS(=O)(=O)CC(F)(F)F)ccc2OC[C@H](C)N(Cc2ccccn2)C[C@@H]1C	·	4	·	·	-20	·
CCOc1cccc(/C=N/NC(=S)Nc2ccccc2[N+](=O)[O-])c1O	90*	31	100*	-12	83*	1
C[C@@H]1CN([C@@H](C)CO)C(=O)c2cc(NS(=O)(=O)c3ccc(F)cc3)ccc2O[C@@H](C)CCCCO[C@@H]1CN(C)S(=O)(=O)c1ccccc1	·	5	·	·	2	·
O=C(c1ccc(F)cc1)C(CN1CCOCC1)c1ccccc1 (stereo unspecified)	22	57*	74*	-68*	58*	90*
C[C@H]1CN([C@@H](C)CO)C(=O)Cc2cc(NC(=O)C3CCCCC3)ccc2O[C@H]1CN(C)CC1CC1	·	0	·	·	23	·
COc1cc(N)c(C(=O)c2nccc3cc(OC)c(OC)cc23)cc1OC	18	14	15	-3	19	-11
Cc1ccc2oc(-c3cccc(NC(=S)NC(=O)/C=C/c4ccco4)c3)nc2c1	77*	·	90*	-13	11	17
O=C(c1cccs1)c1ccc(-c2cccs2)s1	-6	·	61*	-26	62*	-1
Cc1nn2cc(-c3ccccc3)nc2s1	9	-8	57*	-8	-6	7
CCC[C@@H](CN[C@@H](CNC)[C@H](C)CC)NCC1CCC(C(C)(C)C)CC1 (stereo partly specified)	1	56*	-47	-30	8	9
Cc1c(C(=O)NCc2ccc(C(F)(F)F)cc2)sc(=O)n1Cc1ccc(S(=O)(=O)N(C)C)cc1	32	19	57*	7	13	-15
COc1ccc(OC)c(NC(=O)c2cc(-c3cc(Cl)ccc3O)n[nH]2)c1	51*	·	55*	5	·	22
COc1ccc(S(=O)(=O)N(C)C[C@H]2Oc3ncc(-c4ccncc4)cc3C(=O)N([C@@H](C)CO)C[C@H]2C)cc1	·	-3	·	·	18	·
COc1ccccc1-c1cccc(-c2nc(C(=O)NCc3ccncc3)cc3c2[C@@H](CCO)N([S@](=O)C(C)(C)C)C3)c1	·	8	·	·	-13	·
CCN(CC)c1ccc(/C=N/NC(=O)c2c(-c3ccccc3)noc2C)cc1	53*	13	18	-2	-3	-9
CC(C)c1nc(C#N)c(NN)o1	21	-7	21	12	-6	0
C[C@@H]1CN([C@H](C)CO)C(=O)CCCn2cc(nn2)CO[C@@H]1CN(C)C(=O)CCC(F)(F)F	·	-1	·	·	14	·
Nc1cc2nc3ccccc3oc-2cc1=O	-23	5	14	0	·	53*
